# Assay results: the supplement of paper PMC11219838
# Unmarked numbers belong to inactive results.
# Tested on: Caenorhabditis elegans L1 (N2)
# Assay: survival and reproduction score of C. elegans L1 (0: 0-10 living worms, 1: 11-20, 2: 21-50, 3: >50, 4: overgrown) (score 0-4); higher = more worms, less nematicidal, active = 1 or less; extreme values may be limits of the assay
# Details: 60 µM; 6 days; temperature: 20 °C
# Summary of the method: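 Worm survival and reproduction were recorded as an ordinal score of living worms per well, read under a dissection microscope. Each 96-well well held about 20 synchronized C. elegans N2 L1s with E. coli HB101 in liquid NGM and compound at 60 µM final (0.6% v/v DMSO), sealed and shaken at 200 rpm, 20 °C, for 6 days. Scores ranged from 0 (0–10 worms) to 4 (overgrown, starved) and were the mean of two biological replicates.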
row,SMILES,survival and reproduction score
1,Cc1ccc(-c2noc(-c3ccc(Br)cc3)n2)cc1,4
2,CC1CCN(C(=O)CSc2nnc(-c3cc4ccccc4o3)o2)CC1,4
3,O=C(CSc1nnc(-c2ccc(Cl)cc2)o1)NC1CCCCC1,4
4,CCOc1ccc(-c2nc(-c3ccccc3)no2)cc1,4
5,Cc1ccc(C(=O)Nc2ccccc2-c2nc(-c3cccnc3)no2)cc1C,4
6,NC(=O)COc1ccccc1-c1nc(-c2ccccc2Cl)no1,4
7,N#Cc1cccc(CSc2nnc(-c3ccncc3)o2)c1,4
8,Cc1ccc(SC(C)c2nc(-c3cccnc3)no2)cc1 (centres undefined),4
9,Cc1ccc(-c2nc(-c3cccc(C)c3)no2)cc1,1 (active)
10,COc1ccc(Cl)cc1-c1nnc(SCC(=O)Nc2nccs2)o1,4
11,C=CCOc1ccc(-c2nc(-c3cccnc3)no2)cc1,0 (active)
12,Cc1cc(OCc2nc(-c3ccccn3)no2)cc(C)c1Cl,4
13,Clc1ccccc1CSc1nnc(-c2ccncc2)o1,4
14,FC(F)(F)c1cccc(-c2noc(-c3ccccc3Cl)n2)c1,3
15,CCSc1nnc(-c2ccc(Cl)cc2Cl)o1,0 (active)
16,Cc1ccc(-c2nnc(SCc3ccc(Br)cc3)o2)cc1,4
17,CCCSc1nnc(-c2ccc(Cl)cc2Cl)o1,0 (active)
18,O=C(CSc1nnc(-c2ccco2)o1)Nc1ccc(Br)cn1,4
19,COc1cccc(-c2noc(COc3ccc(Br)cc3)n2)c1,4
